This is part of a sample that, as a whole, favours compounds with a hit. Of some 79,000 tested, about 15% had one in any assay. No stated cut-off is given here; in the data, active means growth inhibition above about 70%; inactive means the rest.
Columns and labels:
[1] = NCI Yeast Anticancer Drug Screen. Data for the rad50 strain (AID 155);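 further: 0% = growth of vehicle-only cultures of the same strain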; conditions: S. cerevisiae rad50 strain growth inhibition; at 50.0 µM; active compounds read high
How it was run: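 Relative growth inhibition (compound vs vehicle) was measured in yeast with a defined repair-gene alteration.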

[2] = NCI Yeast Anticancer Drug Screen. Data for the mec2-1 strain (AID 157); conditions: S. cerevisiae mec2-1 strain, at 50.0 µM, active compounds read high
How it was run: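 Test agents were screened against the mec2-1 yeast strain, with defined DNA repair or cell cycle alteration. Growth was scored as inhibition against vehicle-only controls.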

[3] = NCI Yeast Anticancer Drug Screen. Data for the sgs1 mgt1 strain (AID 161);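 further: 0% = growth of cultures given vehicle only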; conditions: S. cerevisiae sgs1 mgt1 strain, at 50.0 µM, active compounds read high
How it was run: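 Read-out: growth inhibition vs vehicle controls. Cells: mutant yeast strain deficient in DNA damage repair.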

[4] = NCI Yeast Anticancer Drug Screen. Data for the cln2 rad14 strain (AID 165);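 further: 0% = growth equal to vehicle treated cultures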; conditions: S. cerevisiae cln2 rad14 strain, at 50.0 µM, active compounds read high
How it was run: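 Growth of compound-exposed yeast (cln2 rad14 genotype) measured and expressed as inhibition relative to vehicle.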

[5] = NCI Yeast Anticancer Drug Screen. Data for the bub3 strain (AID 167); conditions: S. cerevisiae bub3 mutant strain, at 50.0 µM, active compounds read high
How it was run: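 Screening used yeast with an engineered genetic alteration affecting cell cycle control. Compound-exposed cultures were compared with vehicle cultures, and reduced growth was taken as inhibition.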

[6] = NCI Yeast Anticancer Drug Screen. Data for the mlh1 rad18 strain (AID 175); conditions: S. cerevisiae mlh1 rad18 strain growth inhibition; at 50.0 µM; active compounds read high
How it was run: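 In this whole-cell yeast screen, a strain with altered DNA damage repair is challenged with compound, and its growth is measured against matched vehicle-treated controls.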

Measured: growth inhibition

CN(C)c1ccc2c(N(C)C)cc(N(C)C)nc2c1
inactive: [1] -14.8% | [2] -4.3% | [3] -17.1% | [4] 20.4% | [5] 2.95% | [6] -12%

NC(CCl)=NCC12CC3CC(CC(C3)C1)C2
inactive: [1] 52% | [2] 25.9% | [3] 48.8% | [4] 14.8% | [5] 54% | [6] 56.9%

CCN(CC)CCN1CNC(=S)NC1
inactive: [1] 0.1% | [2] -20.6% | [3] 11.2% | [5] -1.2%

CC12CCC3c4ccc(O)cc4CCC3C1CCC2=O (stereo not drawn)
inactive: [1] 26.2% | [2] -11.8% | [3] 14.7% | [4] 12.7% | [5] 18.5% | [6] 3.45%

S=C(Sc1ccc(Cl)cc1)Sc1ccc(Cl)cc1
inactive: [1] 46.5% | [2] 19.9% | [3] 54% | [4] 23.1% | [5] 29.6% | [6] 24.1%

O=C(O)c1cccc(-n2ncc(Cl)c(Cl)c2=O)c1
inactive: [1] 8.4% | [2] -0.95% | [3] 19.2% | [4] 19% | [5] 21.4% | [6] 19.6%

CCOC(C=O)OCC
inactive: [1] 0.6% | [2] 6% | [3] 4.35% | [4] -9% | [5] -4.3% | [6] -10.9%

C1Cc2onc(-c3noc4c3CCC4)c2C1
inactive: [1] -11.2% | [2] -16.8% | [3] -15.2% | [4] 22.6% | [5] -14.2% | [6] -14.6%

C[C@H](CCC[C@H](C)OS(=O)(=O)c1ccccc1)OS(=O)(=O)c1ccccc1
inactive: [1] 9.3% | [2] -3.9% | [3] 5.85% | [4] 4.55% | [5] -8.15% | [6] -16.6%

C/C=C/C1OCC(CC)C(CCC)O1 (stereo not drawn)
inactive: [1] 36% | [2] 11.2% | [3] 1.85% | [4] -36.8% | [5] -17.9% | [6] -1.15%

CCOC(=O)c1ccc(Nc2sc(C(=O)c3ccc(Br)cc3)c(N)c2C#N)cc1
inactive: [1] -9.4% | [2] -23.6% | [3] 12.6% | [5] -3.6% | [6] -2.05%

CS(=O)(=O)c1ccc(/C=C\C(=O)O)cc1
inactive: [1] 19.6% | [2] 7.1% | [3] 9% | [5] -3.7% | [6] 19.2%

O=C1C=CC(=O)C2=C1CCCC2
inactive: [1] 17.1% | [2] 10.9% | [3] 10.3% | [5] -20.2% | [6] 26.9%

Cc1cc2c3ccc(C)[n+](C)c3ccc2n1C
inactive: [1] -4.3% | [2] 5.9% | [3] 10.6% | [5] 7.65% | [6] -5.25%

C/C(O)=C(/C=N/C(=S)Nc1ccccc1)C(=O)Nc1ccccc1C
inactive: [1] 25.9% | [2] 5.6% | [3] 40.3% | [5] 27.7%

CC(=O)C1C(=O)C(=O)N(c2cccc([N+](=O)[O-])c2)C1=O (stereo not drawn)
inactive: [1] -40% | [2] -23.9% | [3] -8.75% | [5] -23.4% | [6] -54.3%

Clc1ccc(-c2noc(/C=C\c3ccccc3)n2)cc1
inactive: [1] 12.7% | [2] -20.1% | [3] 4.8% | [5] 8.7% | [6] 7.45%

OCC(O)COc1ccc(Cl)cc1Cl (stereo not drawn)
inactive: [1] 22.2% | [2] 6.25% | [3] 25.8% | [5] 10.1% | [6] 16.8%

Cc1onc(-c2c(F)cccc2Cl)c1-c1ncc(-c2ccc(Br)cc2)o1
inactive: [1] -13.4% | [2] -15.9% | [3] -9.75% | [5] -15.5% | [6] 9.7%

Cc1ccc[n+](CCC(N)=O)c1
inactive: [1] -18.4% | [2] -41.4% | [3] -10.8% | [5] -16.1% | [6] -6.75%

NS(=O)(=O)c1cc(=O)[nH]c(=O)[nH]1
inactive: [1] -12.2% | [2] -10.8% | [3] -0.5% | [5] -1.95% | [6] 3.4%

O=C(NCCc1ccccc1)/C(=C\c1ccc(Cl)cc1Cl)NC(=O)c1ccccc1
inactive: [1] 1.65% | [2] -6.15% | [3] 1.85% | [5] 4.35% | [6] 13.9%

CC(C)(CC(=O)O)CC(=O)O
inactive: [1] 14.4% | [2] 1.15% | [4] 23.8% | [5] 16.1%

CC(C)(C)NCCC(O)c1cc(C(F)(F)F)nc2c(C(F)(F)F)cccc12 (stereo not drawn)
inactive: [1] -4.3% | [2] -36.1% | [4] 21.1% | [5] -11.9%

O=S(=O)(c1ccc(NC(=S)NCc2cccnc2)cc1)N1CCCCC1
inactive: [1] 21.9% | [2] 11.9% | [3] 23.9% | [5] 36.4% | [6] 22.2%

COc1cccc(C(=O)O)c1OC
inactive: [1] 11.2% | [2] 14.4% | [3] 6.55% | [5] -5.35% | [6] 0%

Cc1ccccc1CC(N)C(=O)O (stereo not drawn)
inactive: [1] 2.95% | [2] 10.7% | [3] 2.7% | [5] 8.85% | [6] 1.85%

COc1cc2c(c(OC)c1OC)-c1ccc(SC)c(=O)cc1[C@@H](NC1OC(CO)C(O)C(O)C1O)CC2 (stereo partly drawn)
inactive: [1] -10.6% | [2] -1.85% | [3] 5.25% | [5] 5.05% | [6] 3.45%

CCOc1ccc2c(c1)c(C)cc(C)[n+]2CC
inactive: [1] 4.45% | [2] -41% | [3] -13.2% | [5] 13%

Cc1cc(Nc2ccc3c(c2)OCO3)c2cc3c(cc2n1)OCO3
inactive: [1] 10.6% | [2] -9.15% | [3] -14.9% | [5] -0.5% | [6] -42.1%

C#CCSc1nnnn1-c1ccccc1
inactive: [1] -0.6% | [2] -19.9% | [3] 22.2% | [5] 15.8% | [6] 12.4%

Nc1ccccc1SC1CC(=O)N(c2ccc(Cl)c(Cl)c2)C1=O (stereo not drawn)
inactive: [1] -2.05% | [2] -21.6% | [3] 4.7% | [5] 1.15% | [6] -5.4%

Nc1c(Br)cc(O)c2c1C(=O)c1ccccc1C2=O
inactive: [1] -11.6% | [2] -3.5% | [3] 8.55% | [5] 26.9% | [6] 10.5%

O=c1cc(Cl)nc2ccccn12
inactive: [1] 18.6% | [2] -1.1% | [3] -11% | [5] -3.85% | [6] 4.5%

COC1OC(CO)C(OC)C(O)C1O (stereo not drawn)
inactive: [1] -5.6% | [2] 0.2% | [3] 0.2% | [5] -0.65% | [6] -2.2%

Cc1c(-c2ccc(C3CCCCC3)cc2)nc2ccc(F)cc2c1C(=O)O
inactive: [1] 15.3% | [2] 8.15% | [3] 12.3% | [5] 1.8% | [6] -15.2%

Oc1cccc(CNC2CCCCC2)c1
inactive: [1] 3.5% | [2] 0.25% | [3] -0.6% | [5] -22.4% | [6] 9.15%

CCc1ccccc1C(=O)N(CC)CC
inactive: [1] -14.8% | [2] 18.4% | [3] 16.6% | [5] -16.1% | [6] -6.65%

O=C(O)c1ccc([N+](=O)[O-])cc1S(=O)(=O)O
inactive: [1] -21.6% | [2] -6.8% | [3] -24.3% | [5] -8.4% | [6] -4.55%

c1ccc(Nc2ccccn2)nc1
inactive: [1] -10.2% | [2] -13.8% | [3] -21% | [5] 3.8%

CSc1cnc2ccccc2n1
inactive: [1] 5.55% | [2] -5.95% | [3] -10.6% | [5] -0.85% | [6] -3.9%

CC(=O)NCNC(C)=O
inactive: [1] -4.1% | [2] 5.4% | [3] 3.75% | [5] 7.8% | [6] -0.6%

CNc1ccccc1C(N)=O
inactive: [1] -21.5% | [2] -28.6% | [3] -10.3% | [5] -7.85% | [6] -6.5%

Cc1ccc(Cc2ccc(C)cc2)cc1
inactive: [1] -30.2% | [2] -34.2% | [3] -30.3% | [5] -4.6% | [6] -8.2%

Nc1cccc2cccc(O)c12
inactive: [1] 40.1% | [2] 18.7% | [3] -17.5% | [5] 41.4% | [6] 43.5%

Cc1ccc(C2CCCCC2)cc1Br
inactive: [1] 5.7% | [2] 4.25% | [3] 4.4% | [5] 9.45% | [6] 28.3%

CCOC(=O)C(=O)CC(=O)c1ccccc1
inactive: [1] 8.65% | [2] 8.05% | [3] -5.75% | [5] 8.55% | [6] 11.7%

— PubChem BioAssay (NCI)
